Results from PubChem BioAssay.
The source made the active and inactive calls.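 How the source made its calls, unless noted: active means inhibition above 50%; inactive means the rest.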

Test system: not listed separately
Assay: HepG2 cytotoxicity, primary screen, cytotoxicity control for P. falciparum antimalarial project, cell-based, ATP luminescence (AID 2303);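 further: 0% = DMSO wells and 100% = digitonin-killed cells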
Settings: HepG2 viability, 24-48 h, at 10 µM, stronger effect = higher value

Structure (SMILES)	inhibition
CC(C)NCC(O)COc1ccc(Cc2ccc(OCC(O)CNC(C)C)cc2)cc1 (stereo not given)	-8% (inactive)
Cc1csc(NC(=O)c2cn(-c3ccccc3)nc2-c2cccs2)n1	-1% (inactive)
OC(CNCCCc1ccccc1)c1cc(OCc2ccccc2)cc(OCc2ccccc2)c1 (stereo not given)	8% (inactive)
NC1CCN(Cc2ccc(-c3ccc(-c4nc5ccc(F)cc5[nH]4)s3)cc2)C1 (stereo not given)	32% (inactive)
N=c1n(CCN2CCCCC2)c2ccccc2n1CC(=O)c1cccc([N+](=O)[O-])c1	10% (inactive)
O=C(NC(=S)NCc1ccncc1)c1ccccc1	-7% (inactive)
CC(Cc1ccc(NC(=O)c2ccc(CC(C)NCc3ccc(Cl)c(Cl)c3)cc2)cc1)NCCc1cccc(Cl)c1 (stereo not given)	26% (inactive)
Cc1cc(CNC(c2ccccc2)C2CCC2)cc(C)c1O (stereo not given)	78% (active)
Cc1ccc(CNC(=O)c2cnc(N3CCN(c4ccncc4)CC3)c(Cl)c2)cc1	27% (inactive)
O=C(/C=C/c1ccc(Cl)c(Cl)c1)N1CCC(CN2CCC(Cc3nc4ccccc4[nH]3)CC2)CC1	34% (inactive)
O=C(NCCSCc1c(F)cccc1Cl)c1cnc2c(c1)nc(-c1cnc(-c3ccccc3)[nH]1)n2CCc1cnc[nH]1	10% (inactive)
COc1ccc(-c2cccc(NC(=O)c3ccc(Cl)cc3)c2)cc1CN(C)CCN(C)C	37% (inactive)
CSc1cccc(NC(=O)Nc2ccc(I)c(OCCN(C)C)c2)c1	14% (inactive)
COc1ccc2nccc([C@@H](O)CN3CCC(NC(=O)/C=C/c4cc(F)cc(Br)c4)CC3)c2c1	24% (inactive)
CC(C)C(C(=O)n1ncc2c3c(N)nc(N)nc3ccc21)C(C)C	67% (active)
CC(C)N1CCC(N(Cc2ccc(-c3ccc(C(F)(F)F)cc3)cc2)C(=O)Cn2c(SCc3cccc(F)c3F)nc(=O)c3ccccc32)CC1	74% (active)
Cc1cc(NN=Cc2ccccc2)c2cc(F)ccc2n1	11% (inactive)
Cc1cc(N[C@@H](Cc2ccccc2)C(=O)NCc2cccs2)nc(Nc2ccccc2)n1	3% (inactive)
CCOc1cc2ncnc(Nc3ccc(OCc4ccccc4Br)c(OC)c3)c2cc1OCC	1% (inactive)
O=C(Nc1cccc(-c2ccc(CN3CCCC3)cc2)c1)c1cccc(F)c1	20% (inactive)

Structure (SMILES)	inhibition
COCCOc1ccc(Nc2nccc(-c3c(-c4cccc(NC(=O)c5c(F)cccc5F)c4)nn4ccccc34)n2)cc1F	62% (active)
CC1(C)N=C(N)N=C(N)N1OCCCOc1cc(Cl)c(Cl)cc1Cl	60% (active)
FC(F)(F)c1ccc2nc(-c3ccc(-c4cccc(CN5CCN(CCN6CCOCC6)CC5)c4)cc3)[nH]c2c1	47% (inactive)
Clc1ccc(Nc2nc3nonc3nc2Nc2ccc(Cl)c(Cl)c2)cc1	75% (active)
Nc1ccc(-c2ccc3ccnc(N)c3c2)cn1	43% (inactive)
COc1cccc(Nc2nc(C)cc(NC3CCCC3)n2)c1	41% (inactive)
CCOc1ccc(OCC(=O)Nc2nc(-c3ccc(OC)cc3)c(C)s2)cc1	-7% (inactive)
O=C(Nc1ccc(Cl)cc1)c1cc(Cl)ccc1NC(=O)C1CCc2ccccc2O1 (stereo not given)	1% (inactive)
Cc1cccc(-c2nc(Nc3ccncc3)c3cc(N(C)C)ccc3n2)n1	5% (inactive)
COc1ccc(NS(=O)(=O)c2cc(NC(=O)Cn3ccccc3=O)ccc2N2CCCCC2)cc1	20% (inactive)
COc1ccc2nccc([C@@H](O)CN3CCC(NCCOc4ccccc4[N+](=O)[O-])CC3)c2c1	4% (inactive)
Cc1noc(-c2ccc(O)cc2O)c1-c1ccc2c(c1)OCCCO2	8% (inactive)
N#Cc1cc(C(=O)c2cc(Cl)ccc2O)cn(-c2cc(Cl)cc(Cl)c2)c1=O	34% (inactive)
CC(C)c1ccc(C=CC(=O)N2CCC(CCN3CCC(c4c[nH]c5ccccc45)CC3)CC2)cc1	85% (active)
CN1CCC(C(=O)Nc2ccc(-c3ccc(-c4nc5ccccc5[nH]4)cc3)cc2)CC1	28% (inactive)
CC[C@@H]([C@@H](Cc1cc2ccccc2s1)C(=O)N[C@@H](CCCCNC(=O)OCc1ccccc1)C(=O)Nc1ccccn1)N(O)C=O	36% (inactive)
COc1ccc(Br)cc1/C=C/C(=O)Nc1ccc2c(c1)CCCN(C)C2	8% (inactive)
COc1ccc(NC(=O)[C@H](CC(C)C)Nc2cc(C)nc(NCc3cccc(C)c3)n2)cc1	24% (inactive)
N#Cc1cc([N+](=O)[O-])ccc1-n1nc(-c2cccc(Cl)c2)n(CC2CCCO2)c1=S (stereo not given)	0% (inactive)
O=C(NCCCCN1CCC(c2cccc3ccccc23)CC1)c1ccc(NC(=O)c2ccc(Cl)cc2)cc1	20% (inactive)

Molecular target: L-lactate dehydrogenase (Plasmodium falciparum (isolate CDC / Honduras)) (UniProt Q27743)
Assay: PfLDH activity inhibition – cell lysate, 3D7 strain, counter-screen for P. falciparum growth inhibition project (AID 2304; call rule not given here;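 further: 0% = vehicle and 100% = reference inhibitor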)
Settings: P. falciparum 3D7 crude extract, LDH APAD/NBT absorbance; at 2 µM; stronger effect = higher value

L-lactate dehydrogenase (Plasmodium falciparum (isolate CDC / Honduras)), sequence (Q27743 whole entry, looked up): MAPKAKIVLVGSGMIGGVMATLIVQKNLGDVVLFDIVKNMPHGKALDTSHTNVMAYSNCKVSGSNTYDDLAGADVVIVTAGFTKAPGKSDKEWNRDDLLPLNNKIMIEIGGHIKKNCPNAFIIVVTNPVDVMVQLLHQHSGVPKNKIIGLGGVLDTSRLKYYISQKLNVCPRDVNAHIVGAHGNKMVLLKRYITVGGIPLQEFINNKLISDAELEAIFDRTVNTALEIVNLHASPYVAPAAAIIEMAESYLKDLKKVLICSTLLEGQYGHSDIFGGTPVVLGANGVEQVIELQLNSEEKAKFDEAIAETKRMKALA

Structure (SMILES)	inhibition
CC(C)NCC(O)COc1ccc(Cc2ccc(OCC(O)CNC(C)C)cc2)cc1 (stereo not given)	-5% (inactive)
Cc1csc(NC(=O)c2cn(-c3ccccc3)nc2-c2cccs2)n1	4% (inactive)
OC(CNCCCc1ccccc1)c1cc(OCc2ccccc2)cc(OCc2ccccc2)c1 (stereo not given)	4% (inactive)
NC1CCN(Cc2ccc(-c3ccc(-c4nc5ccc(F)cc5[nH]4)s3)cc2)C1 (stereo not given)	3% (inactive)
N=c1n(CCN2CCCCC2)c2ccccc2n1CC(=O)c1cccc([N+](=O)[O-])c1	-1% (inactive)
O=C(NC(=S)NCc1ccncc1)c1ccccc1	1% (inactive)
CC(Cc1ccc(NC(=O)c2ccc(CC(C)NCc3ccc(Cl)c(Cl)c3)cc2)cc1)NCCc1cccc(Cl)c1 (stereo not given)	4% (inactive)
Cc1cc(CNC(c2ccccc2)C2CCC2)cc(C)c1O (stereo not given)	-2% (inactive)
Cc1ccc(CNC(=O)c2cnc(N3CCN(c4ccncc4)CC3)c(Cl)c2)cc1	-3% (inactive)
O=C(/C=C/c1ccc(Cl)c(Cl)c1)N1CCC(CN2CCC(Cc3nc4ccccc4[nH]3)CC2)CC1	-2% (inactive)
O=C(NCCSCc1c(F)cccc1Cl)c1cnc2c(c1)nc(-c1cnc(-c3ccccc3)[nH]1)n2CCc1cnc[nH]1	0% (inactive)
COc1ccc(-c2cccc(NC(=O)c3ccc(Cl)cc3)c2)cc1CN(C)CCN(C)C	4% (inactive)
CSc1cccc(NC(=O)Nc2ccc(I)c(OCCN(C)C)c2)c1	-1% (inactive)
COc1ccc2nccc([C@@H](O)CN3CCC(NC(=O)/C=C/c4cc(F)cc(Br)c4)CC3)c2c1	7% (inactive)
CC(C)C(C(=O)n1ncc2c3c(N)nc(N)nc3ccc21)C(C)C	-8% (inactive)
CC(C)N1CCC(N(Cc2ccc(-c3ccc(C(F)(F)F)cc3)cc2)C(=O)Cn2c(SCc3cccc(F)c3F)nc(=O)c3ccccc32)CC1	-4% (inactive)
Cc1cc(NN=Cc2ccccc2)c2cc(F)ccc2n1	-1% (inactive)
Cc1cc(N[C@@H](Cc2ccccc2)C(=O)NCc2cccs2)nc(Nc2ccccc2)n1	-2% (inactive)
CCOc1cc2ncnc(Nc3ccc(OCc4ccccc4Br)c(OC)c3)c2cc1OCC	1% (inactive)
O=C(Nc1cccc(-c2ccc(CN3CCCC3)cc2)c1)c1cccc(F)c1	-6% (inactive)

Structure (SMILES)	inhibition
COCCOc1ccc(Nc2nccc(-c3c(-c4cccc(NC(=O)c5c(F)cccc5F)c4)nn4ccccc34)n2)cc1F	1% (inactive)
CC1(C)N=C(N)N=C(N)N1OCCCOc1cc(Cl)c(Cl)cc1Cl	-1% (inactive)
FC(F)(F)c1ccc2nc(-c3ccc(-c4cccc(CN5CCN(CCN6CCOCC6)CC5)c4)cc3)[nH]c2c1	-6% (inactive)
Clc1ccc(Nc2nc3nonc3nc2Nc2ccc(Cl)c(Cl)c2)cc1	0% (inactive)
Nc1ccc(-c2ccc3ccnc(N)c3c2)cn1	3% (inactive)
COc1cccc(Nc2nc(C)cc(NC3CCCC3)n2)c1	1% (inactive)
CCOc1ccc(OCC(=O)Nc2nc(-c3ccc(OC)cc3)c(C)s2)cc1	-8% (inactive)
O=C(Nc1ccc(Cl)cc1)c1cc(Cl)ccc1NC(=O)C1CCc2ccccc2O1 (stereo not given)	-1% (inactive)
Cc1cccc(-c2nc(Nc3ccncc3)c3cc(N(C)C)ccc3n2)n1	-2% (inactive)
COc1ccc(NS(=O)(=O)c2cc(NC(=O)Cn3ccccc3=O)ccc2N2CCCCC2)cc1	1% (inactive)
COc1ccc2nccc([C@@H](O)CN3CCC(NCCOc4ccccc4[N+](=O)[O-])CC3)c2c1	-2% (inactive)
Cc1noc(-c2ccc(O)cc2O)c1-c1ccc2c(c1)OCCCO2	-4% (inactive)
N#Cc1cc(C(=O)c2cc(Cl)ccc2O)cn(-c2cc(Cl)cc(Cl)c2)c1=O	-8% (inactive)
CC(C)c1ccc(C=CC(=O)N2CCC(CCN3CCC(c4c[nH]c5ccccc45)CC3)CC2)cc1	4% (inactive)
CN1CCC(C(=O)Nc2ccc(-c3ccc(-c4nc5ccccc5[nH]4)cc3)cc2)CC1	5% (inactive)
CC[C@@H]([C@@H](Cc1cc2ccccc2s1)C(=O)N[C@@H](CCCCNC(=O)OCc1ccccc1)C(=O)Nc1ccccn1)N(O)C=O	6% (inactive)
COc1ccc(Br)cc1/C=C/C(=O)Nc1ccc2c(c1)CCCN(C)C2	1% (inactive)
COc1ccc(NC(=O)[C@H](CC(C)C)Nc2cc(C)nc(NCc3cccc(C)c3)n2)cc1	-1% (inactive)
N#Cc1cc([N+](=O)[O-])ccc1-n1nc(-c2cccc(Cl)c2)n(CC2CCCO2)c1=S (stereo not given)	-2% (inactive)
O=C(NCCCCN1CCC(c2cccc3ccccc23)CC1)c1ccc(NC(=O)c2ccc(Cl)cc2)cc1	2% (inactive)
